Measured values published in PubChem BioAssay AID504608 (National Center for Advancing Translational Sciences (NCATS), 2011).
Active and inactive are the calls of the source. Calls come from the whole dose curve; as a rule, active = well fitted inhibition curve with a large enough effect; inconclusive = small, poorly fitted or top-dose-only effect; inactive = flat fitted curve, though single readings scatter.

Experiment: Quantitative high throughput screen for delayed death inhibitors of the malarial parasite plastid, 48 hour incubation.
Settings: P. falciparum in erythrocytes, luciferase growth
From the text: NIH Molecular Libraries Probe Production Network [MLPCN] NIH Chemical Genomics Center [NCGC] MLPCN Grant: R21 NS059500 Assay Provider: David Fidock and Eric Ekland, Columbia University The goal of this screen is to discover new antimalarial compounds that act by inhibiting the development of the apicoplast in the malarial parasite Plasmodium falciparum. The biochemical processes that make this organelle essential for erythrocytic stage parasites are not well understood. However, antibiotics, such as azithromycin and tetracycline, which target the apicoplast translational machinery, have a potent antimalarial effect. […] We have developed a cell-based assay that measures parasite growth based on the expression of an integrated copy of a firefly luciferase reporter. To detect small molecules that cause this 'delayed death' phenotype, erythrocytes infected with the luciferase-expressing parasites were incubated with compounds for either one or two generations, corresponding to 48 and 96 hours, respectively. Compounds that inhibit parasite growth in the second generation, but not the first, should be enriched in antimalarials that target the apicoplast. Growth inhibition is detected by a decrease in luciferase activity
Four microliters of culture medium (RPMI 1640 with 0.5% w/v Albumax (GIBCO), 24 mM sodium bicarbonate and 10 ug/mL gentamycin) were dispensed by a Multi-drop Combi into white solid 1536-well plates (Grenier) and 23 nL compound was added by a pin tool. Four microliters of infected erythrocytes (2% hematocrit, 0.1% parasitemia final concentration) in culture medium were dispensed and the plates incubated for 48 hours at 37 C in 5% CO2. Two microliters of luciferase detection reagent was added and luminescence was detected by a ViewLux (PerkinElmer) reader

Row | Compound | Potency
1 | C[C@@H]1CN([C@@H](C)CO)C(=O)c2cc(NC(=O)Nc3ccccc3)ccc2O[C@@H](C)CCCCO[C@H]1CN(C)C(=O)Oc1ccccc1 | 5.04 µM (active)
2 | COCCOC(=O)N(C)C[C@@H]1OCCCC[C@H](C)Oc2ccc(NC(=O)Nc3ccccc3)cc2C(=O)N([C@@H](C)CO)C[C@H]1C | 14.2 µM (active)
3 | COc1ccc(COC[C@H](C)N2C[C@@H](C)[C@H](CN(C)S(=O)(=O)c3ccc(F)cc3)OCCCC[C@H](C)Oc3ccc(NC(=O)Nc4ccccc4)cc3C2=O)cc1 | 0.0036 µM (active)
